As usually defined, the inhibition is the drop in the measured response relative to a control, in per cent.

Here are results for 38 compounds from PubChem BioAssay AID651650 (Sanford-Burnham Center for Chemical Genomics, 2012).

This experiment deals with Neuropilin-1 (Homo sapiens) (UniProt O14786). In words: NRP-1 b1b2 CendR peptide binding inhibitors, dose response, biochemical, FP and AlphaScreen panel (AID 651650). The conditions noted are these: NRP-1 b1b2 / RPARPAR peptide binding, FP or AlphaScreen; run 1, at 100 µM (top of the series). On the technique in general: Alpha assays give light when donor and acceptor beads are brought close together.
Neuropilin-1 (Homo sapiens), sequence (O14786 whole entry, looked up): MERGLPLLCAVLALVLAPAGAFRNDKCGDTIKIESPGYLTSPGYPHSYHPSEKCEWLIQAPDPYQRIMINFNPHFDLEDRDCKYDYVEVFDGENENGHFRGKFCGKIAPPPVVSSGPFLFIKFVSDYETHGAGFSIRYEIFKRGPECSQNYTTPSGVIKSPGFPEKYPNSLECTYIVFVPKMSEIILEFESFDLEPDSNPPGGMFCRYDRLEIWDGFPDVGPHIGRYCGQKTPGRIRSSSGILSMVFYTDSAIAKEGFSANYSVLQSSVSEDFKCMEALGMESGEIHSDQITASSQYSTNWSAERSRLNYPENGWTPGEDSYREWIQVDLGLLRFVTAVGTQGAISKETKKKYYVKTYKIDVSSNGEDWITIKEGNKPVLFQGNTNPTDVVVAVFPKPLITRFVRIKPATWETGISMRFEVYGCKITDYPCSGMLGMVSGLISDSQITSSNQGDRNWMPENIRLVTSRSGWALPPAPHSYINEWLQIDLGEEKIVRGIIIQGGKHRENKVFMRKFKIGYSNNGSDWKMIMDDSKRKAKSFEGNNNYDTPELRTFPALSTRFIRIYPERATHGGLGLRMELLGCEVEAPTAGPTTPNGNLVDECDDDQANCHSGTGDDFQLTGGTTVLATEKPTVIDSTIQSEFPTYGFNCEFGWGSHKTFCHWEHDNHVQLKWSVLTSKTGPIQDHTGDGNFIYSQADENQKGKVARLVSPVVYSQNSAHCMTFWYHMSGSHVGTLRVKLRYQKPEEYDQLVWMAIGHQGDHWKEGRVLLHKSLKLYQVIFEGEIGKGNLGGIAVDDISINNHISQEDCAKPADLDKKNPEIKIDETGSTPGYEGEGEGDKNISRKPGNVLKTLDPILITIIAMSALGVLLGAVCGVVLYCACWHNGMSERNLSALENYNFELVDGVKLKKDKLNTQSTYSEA
With `Cc1cc(C)n2c(Nc3ccc4c(c3)OCCO4)c(-c3ccccn3)nc2n1`, the inhibition stood at 6.1%.

Turning to `COCCNC(=O)c1cc(-c2ccccc2)nn1CC1CC(c2cccc([N+](=O)[O-])c2)=NO1` (stereo not drawn), the inhibition is 14.3%.

As to `O=C(O)CCCC(=O)N1CCc2cc(S(=O)(=O)N3CCc4ccccc43)ccc21`, the inhibition was -2.42%.

Take `O=C(NNC(=O)C1CCN(c2ncccn2)CC1)c1ccc(F)cc1`: the inhibition stood at 26.5%.

For the compound `COC/C=C/C1=CC2=CC(=O)C(C)(OC(=O)c3cnc4ccccc4n3)C(=O)C2=CN1Cc1ccc(OC)cc1` (stereo not drawn), the inhibition is 66.7%.

Regarding `Cc1ccc(N(C(=O)c2ccc(CN3CCOCC3)o2)C(C(=O)NCCC(C)C)c2cccs2)c(C)c1` (stereo not drawn), the inhibition came out at 16%.

As for `CNC(=O)Nc1ccccc1C(=O)NCc1ccccc1`, the inhibition turned out to be 25.7%.

As to `COc1ccncc1-c1csc(C(O)c2ccccc2)n1` (stereo not drawn), the inhibition turned out to be 3.78%.

Take `Cc1ccccc1-n1ncc2c1CC(C)(C)CC2NC(=O)c1ccncc1` (stereo not drawn): the inhibition worked out at 28.1%.

For the compound `O=C(CSc1nc2ccccc2c(=O)n1-c1ccc(F)cc1F)Nc1ccc2c(c1)CCC2`, the inhibition is 21.2%.

Regarding `COc1ccc(CN2C(=O)c3ccccc3C2=O)cc1C(=O)Nc1ccccc1N1CCOCC1`, the inhibition was found to be 30%.

As to `CCCCCc1c(-c2cccc(Cl)c2)ncn1CCc1ccccc1OC`, the inhibition worked out at 51.8%.

Turning to `COc1cc(C(=O)Nc2cc3c(cc2N2CCCCC2)n(C)c(=O)n3C)cc(OC)c1OC`, the inhibition was determined as 57.1%.

For the compound `CCN(C[C@H]1N[C@@](CC)(C(=O)OC)[C@H]2C(=O)N(C)C(=O)[C@@H]12)S(=O)(=O)c1ccc(OC)cc1`, the inhibition is 30.5%.

For `O=C(COC(=O)C1CC(=O)N(Cc2ccccc2)C1)Nc1ccccc1F` (stereo not drawn), the inhibition was determined as 56.9%.

For `N#CC(C#N)=Cc1cc2ccccc2nc1N1CCCCC1`, the inhibition was -3.26%.

On to `c1cc(CNc2ccc3c(c2)OCO3)ccn1`, for which the inhibition came to 27.1%.

For `C/C(=N\N=c1/sc2ccccc2n1C)c1ccccn1`, the inhibition came out at 23.1%.

Regarding `COc1ccc(/C=N/NC(=O)c2cc(C(C)(C)C)[nH]n2)cc1COc1ccc(F)cc1F`, the inhibition stood at 26%.

As to `Cc1ccc(C)c(-n2c(SCC(=O)NC(C(=O)O)C(C)C)nnc2-c2cccc(Cl)c2)c1` (stereo not drawn), the inhibition was determined as 46.2%.

`COc1ccc2c(c1OC)CN1CCc3cc4c(cc3[C@@H]1[C@@H]2O)OCO4`: the inhibition is -3.65%.

For the compound `COc1ccc(N(CC(=O)NCc2ccco2)C(=O)CCC(=O)Nc2ccccn2)cc1`, the inhibition is -5.26%.

In the case of `COc1ccc([C@H]2/C=C\CN(S(C)(=O)=O)[C@@H](C)C(=O)N2Cc2ccc(F)cc2)cc1`, the inhibition was 28.8%.

Regarding `C[C@@H](NC(=O)c1[nH]cnc1C(=O)Nc1cccc(Cl)c1)c1ccccc1`, the inhibition turned out to be 54.3%.

As for `COc1cccc(C(=O)N2N=C(c3ccccc3)CC2(O)C(F)(F)F)c1` (stereo not drawn), the inhibition amounted to 35.9%.

In the case of `Cc1ccc(Cn2c(C(C)Nc3nc(-c4ccc(Cl)c([N+](=O)[O-])c4)cs3)nc3cc(C(F)(F)F)ccc32)cc1` (stereo not drawn), the inhibition was found to be 41.6%.

For the compound `CC(C)(C)OC(=O)NCc1ccc(CNC(=O)c2nc[nH]c2C(=O)N2CCN(C(=O)OC(C)(C)C)CC2)cc1`, the inhibition was found to be 16.3%.

Take `CCc1onc(C)c1C(=O)Nc1cc(C)ccc1OC`: the inhibition is 95.6%.

As to `CCOC(=O)C[C@H]1c2cc(C(F)(F)F)ccc2S(=O)(=O)N1Cc1ccccc1`, the inhibition worked out at 59.5%.

`COc1cc(C(=O)OCCCOC(=O)c2cc(OC)c(OC)c(OC)c2)cc(OC)c1OC`: the inhibition was 13.4%.

As for `COc1ccc(NC(=O)CN2CCN(c3c(C)cc(C)cc3C)CC2)cc1`, the inhibition is 2.2%.

As to `CCOC(=O)c1c2ccc(OCC(=O)NN)cc2n2ccccc12`, the inhibition was -1.02%.

Regarding `CCn1ncc(Br)c1C(=O)N(C)C12CC3CC(CC(C3)C1)C2`, the inhibition was determined as 41.8%.

Consider `CC(C)(C)N(NC(=O)Nc1ccc(Cl)cc1)C(=O)c1ccccc1`, for which the inhibition came to 48.3%.

As to `CCO[C@@H]1OC(C(=O)NCc2ccccc2)=C[C@H](c2ccc(Br)cc2)[C@H]1CCCO`, the inhibition was 102%.

With `COc1ccc(Nc2nc(-c3cccnc3)nc3ccccc23)cn1`, the inhibition was 68.3%.

Take `Cc1cccc(NS(=O)(=O)c2cccs2)c1`: the inhibition was determined as 44.9%.

As for `Cc1ccc(COn2c(-c3ccc(Cl)cc3Cl)nc3ncccc32)cc1`, the inhibition was 7.33%.
